Results taken from the supplement of paper PMC6555819.

test system: RARg homodimer (NR concentration 270 nM); assay: PBM binding z-score (relative to random genomic background probes); higher = stronger binding; sequences stand for … in GC…GCGATTGACAGCGTAGAATGAAGG
In short: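 Binding z-scores take random background probes as their reference. They come from custom Agilent 4×180K protein-binding microarrays incubated 1 h with ligand-free nuclear receptor dimers, with antibodies against each partner (one per run) detecting binding. Scanned fluorescence was regression-normalized.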

Sequence	PBM binding z-score
CCTCGGAGGACAGAACGTCAGAGCTGTCCGCTTT	-0.0228
AGAACGAGGGCACGCTGAGTTGATAGCAGAGTAG	2.42
TCATATAGGTAAACAGGGGAAAGTCCGTAAGTTA	0.0765
GGAACGAGGGCAAGTTGTTAGCAGAGTTTGATGG	1.82
ATATGTAGGTTAGCTGGGGTCATTCAGACTAGGC	2.91
ACTCGGAGGAGAAAGGTCAGAGCTACGCCAGTGA	4.04
TGATTGAGGTTATAAGATCAGGGAACGTTGCAAA	1.13
CGAACCAGGTCATCCAGGACAGTGAATACATTGA	4.8
CGAACTAGGTCAGAACAGGAGAGTGAAGGATGAT	3.2
CCTCGGATGACAACAGGAGGTCAGAGCTGCCAGA	1.91
CCGACTGGGGCAAGGTTAACATAACGCACAGCCA	1.3
CTCGAAAGGTCTGTTGAGGTGAGTATACGGATAA	1.16
TAGCGTAGGTCAGATCGGGCCAGTATACGCTATA	3.72
CCTAGTTGGTCAGGGTCACACACGCTATAGGTAC	3.38
ACTAGTTGGTCATCTGAGGTCACACACAATTCGG	4.23
TCTTGTAGATCAAAGGGTAAGAAAGCCGAAGCCT	-0.178
ATCGAAAGTTCGAAGGTGAGTATACCCACCCGAA	1.51
GCTATTAGTTGAAAGGGCAAGCGAATGATTCTCG	1.04
TAGACTAGGTCATTGGGCCAGTATAGTACGCATC	4.19
ATCGAAAGGTCGAGCTGAGTATAGAGAAAGGGAA	3.96

Sequence	PBM binding z-score
CCTACTGGGCCAAAGGTCATGGATTCCAATGCTC	5.26
CAAACTAGGTCAAGGTCAAACTCGGTTTGTGCCA	6.55
AGTCAAAGTTCGTCTAGGTAACGTAAGATATGCT	2.11
CCTTACGGGTCACGAGTTTATAGCACGACGAGCG	5.24
GCTATTAGTGGAAAGGGCAACCGAATGATTCTCG	1.12
CCAGACAGGTGAAAGGTAACTCGGTCTGGTACGC	0.639
AGAACGAGGGCACGCTGAGTTGATAGCCGAGTAG	2.15
GCTAGCAGGCCATTTGGGTCACTCGATGACGGGC	1.25
CTCGAAAGGTCGTGCTCAAGTGAGTATACCAAAC	3.66
CCTCGGAGGACATAAGGTCAGAGCTGTCCGCTTT	3.55
GCTATTAGTTGAAAGGGGAACCGAATGATTCTCG	0.00369
ATCCAAAGGTCGAAGGTGAGTATACCCACCCGAA	4.35
ACTAGTTTGTCAGCTGAGGTCACACACAATTCGG	3.7
TCGAGTAGGTTAGTCGGGGCCTTCAGCCAACATA	-0.571
GCGACTGGGCCATCAGCAGGTTACCATAACTTAA	0.0324
ACTAGTTGGTCAGCTGAGGTCATACACAATTCGG	3.38
CAGACTGGGGCATAAGGTTACCATAAGCCAGCCC	1.41
TCCTATAGGTAAAGGTGAAAGTCGAACGATATGA	1.3
GATACAGGGTCAGCTAGAGTCCAGAGTATGGAAA	4.41
ACACGGAGGACAAAGGTCAGAGCTACGCCAGTGA	5.24
